Values joined by “and” are separate entries in the source; they are usually repeats but may differ in a detail not shown here. Equal entries are not always repeated. Among all 16,000 compounds or so, about 4,000 (25%) were called active. Not shown: some 26% with an inconclusive outcome. A selection follows. Values without a mark were called inactive. Calls follow the shape of the dose curve; as a rule, active = well fitted curve in the direction sought with a large enough effect; inconclusive = small, poorly fitted or top-dose-only effect, or effect the other way; inactive = no such curve, though single readings can be large or run the other way.
% is scaled to controls: 0 for no effect and ±100 for the full control effect.

This experiment deals with Cytochrome P450 2C9 (Homo sapiens) (UniProt P11712). Nature of the experiment: Cytochrome panel assay with activity outcomes. To be noted: recombinant CYP, pro-luciferin dealkylation, luminescence, p450-cyp2c9; series mostly up to 57.1 µM; activity, negative = inhibition: at the top concentration.
Sequence of Cytochrome P450 2C9 (Homo sapiens) (P11712 whole entry, looked up): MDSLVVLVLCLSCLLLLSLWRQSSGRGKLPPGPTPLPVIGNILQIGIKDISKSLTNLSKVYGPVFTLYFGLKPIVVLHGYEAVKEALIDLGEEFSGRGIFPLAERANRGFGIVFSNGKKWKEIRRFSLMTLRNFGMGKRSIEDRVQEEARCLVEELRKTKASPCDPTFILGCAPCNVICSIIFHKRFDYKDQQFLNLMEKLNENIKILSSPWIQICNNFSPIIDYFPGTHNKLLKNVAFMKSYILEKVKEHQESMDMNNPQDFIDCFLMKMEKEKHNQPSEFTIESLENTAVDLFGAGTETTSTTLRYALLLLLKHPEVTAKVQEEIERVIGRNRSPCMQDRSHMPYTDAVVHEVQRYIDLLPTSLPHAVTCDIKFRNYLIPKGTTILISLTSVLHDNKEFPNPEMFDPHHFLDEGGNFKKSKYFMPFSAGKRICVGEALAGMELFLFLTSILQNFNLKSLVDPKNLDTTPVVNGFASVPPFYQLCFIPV
Turning to `Cc1cc(C)nc(SCC(=O)N/N=C\c2sccc2C)n1`, the “activity, negative = inhibition” value was -15.8%.
Regarding `N#Cc1cccc(NC(=O)N2CC3(CCN(C(=O)c4cnccn4)CC3)C2)c1`, the “activity, negative = inhibition” value is 6.68%.
`S=C(NCc1ccco1)N1CCN(C(c2ccccc2)c2ccccc2)CC1`: the half-maximal activity concentration (AC50) is 3.16 µM (active).
On to `Cc1nc2c([nH]1)c(=O)n(C)c(=O)n2Cc1ccco1`, for which the “activity, negative = inhibition” value is 13.3%.
As to `CN=C(NC#N)Nc1ccc(C2=NNC(=O)C[C@@H]2C)cc1`, the “activity, negative = inhibition” value is -11.9%.
`COC(=O)[C@@]1(Cc2ccccc2)[C@H]2c3cc(C(=O)N4CCCC4)n(Cc4cc(F)cc5c4OCOC5)c3C[C@H]2CN1C(=O)c1ccccc1`: the concentration at half-maximal activity (AC50) was 0.316 µM (active).
For the molecule `CC1(C)[C@@H]2CC[C@]1(CC(=O)O)[C@H](Cl)C2`, the activity, negative = inhibition was 4.29% [at 11.4 µM].
Consider `CN1CCCC2(CCN(C(=O)c3cc(C(F)(F)F)cc(C(F)(F)F)c3)CC2)C1`, for which the “activity, negative = inhibition” value is 6.14%.
Regarding `O=C(CNc1cccc(Cl)c1)c1ccc(Cl)cc1`, the “activity, negative = inhibition” value is -14.9%.
Consider `CC(=NCC(=O)O)c1ccccc1`, for which the activity, negative = inhibition is 2.4% [at 11.4 µM].
Consider `O=C(NCCCN1CCCC1=O)c1ccc(CNS(=O)(=O)c2ccc(F)cc2)cc1`, for which the “activity, negative = inhibition” value was -31.1%.
Turning to `CN(C)Cc1ccccc1-c1nccc(Nc2ccc(F)cc2)n1`, the “activity, negative = inhibition” value is 6.01% [at 2.29 µM].
In the case of `C[C@@H](C(=O)O)/C(=C/c1ccc2c(c1)OCO2)C(=O)O`, the concentration at half-maximal activity (AC50) is 2.51 µM (active).
As to `COC(=O)c1cc(/C=C/c2ccccc2)on1`, the “activity, negative = inhibition” value is -25.8%.
Still for that read-out and setting: in the case of `CCOc1cc(/C=C2/NC(=O)N(CC(=O)Nc3cccc(C)c3)C2=O)ccc1OC` it was -14.1%; in that of `CO[C@H]1COC(=O)[C@@H](Cc2ccccc2)NC(=O)[C@@H](C)COC(=O)CCC[C@@H]1C`, 18.6% [at 11.4 µM]; in that of `Cc1cnc(CNc2cc(-c3ccoc3)ncn2)cn1`, 10.6% [at 2.29 µM].
In the case of `CCCCC1(C)NC(=O)c2c(C)sc(C(=O)OCC)c2N1` (configuration not stated), the AC50 was 0.282 µM (active).
In the case of `CCOC(=O)COc1cc(OCC(=O)OCC)c2c(=O)cc(-c3ccccc3)oc2c1`, the AC50 is 8.91 µM (active).
Turning to `Cc1ccc(Cl)cc1-n1c(=O)cc(N2CC(C)OC(C)C2)[nH]c1=O` (configuration not stated), the “activity, negative = inhibition” value is 35.2%.
As for `CC1(C)SC(=S)N(Cc2ccc3c(c2)OCO3)C1N(O)C(=O)NC1CCCCC1` (configuration not stated), the half-maximal activity concentration (AC50) was 3.55 µM (active).
On the same count and under the same terms, in the case of `CCCCNC(=O)NS(=O)(=O)c1ccc(C(=O)OC(C)C)o1` it was 2.82 µM (active).
On to `CCOC(=O)N1CCC(NC(=O)CCC(=O)N2CC(C)Oc3ccc(C)cc32)CC1` (configuration not stated), for which the “activity, negative = inhibition” value is -19.7%.
As to `O=c1c(-c2ccccc2)nc2cnc(Oc3cccc(Cl)c3)nc2n1C1CC1`, the AC50 was 0.251 µM (active).
`Cc1cnc(CNc2cc(-c3ccc(C(=O)N(C)C)cc3)ncn2)cn1`: the activity, negative = inhibition is 23.4% [at 2.29 µM].
For the molecule `Nc1[nH]n2c(=O)cc(-c3ccccc3)nc2c1N=Nc1ccccc1`, the AC50 was 15.8 µM (active).
For `CC(C)=CCC/C(C)=C/CO/N=C1/C[C@@H](O)[C@@H](O)[C@@H]2[C@@H]3C(=O)N(C4CCCCC4)C(=O)[C@H]3CC[C@@H]12`, the activity, negative = inhibition is -8.91% [at 11.4 µM].
`O=C(O)c1c(Cl)c(Cl)c(Cl)c(Cl)c1C(=O)Nc1ccc2cn[nH]c2c1`: the AC50 is 0.0794 µM (active).
As to `CO[C@H]1COC(=O)C/C=C\[C@H](C)[C@@H](OC)COC(=O)[C@@H](C)COC(=O)C/C=C\[C@@H]1C`, the half-maximal activity concentration (AC50) was 2.51 µM (active).
Take `COc1cccc(Cn2c(=O)cnc3cnc(N(C)C)nc32)c1`: the AC50 was 12.6 µM (active).
On to `CCC1CCCCN1Cc1cc(OC)c(O)c([N+](=O)[O-])c1` (configuration not stated), for which the “activity, negative = inhibition” value is -0.234%.
On the same count and under the same terms, in the case of `Cn1c(CCNC(=O)c2ccccc2Cl)n[nH]c1=S` it was -15.2%.
With `CC(CC(=O)Nc1ccc(Cl)c([N+](=O)[O-])c1)c1ccccc1` (configuration not stated), the AC50 is 14.1 µM (active).
With `CC1=CC(=C2C(=O)c3ccccc3C2=O)C=C(C)N1Cc1ccco1`, the AC50 is 2.24 µM (active).
Turning to `COCCn1c(=O)c(-c2cn(C)c3ccccc23)nc2cnc(OCc3ccccc3)nc21`, the “activity, negative = inhibition” value is 23.6%.
Regarding `N[C@@](CC(=O)O)(Cc1ccccc1)C(=O)O`, the activity, negative = inhibition was -1.82% [at 11.4 µM].
`O=c1ccc(-c2ccccc2)n[nH]1`: the activity, negative = inhibition is 6.17% [at 11.4 µM].
On to `CCOC(=O)C1CCCN(C(=O)c2sc3nc(-c4ccc(OC)cc4)cn3c2C)C1` (configuration not stated), for which the AC50 was 4.47 µM (active).
Take `Cc1ccc(NC(=O)C2(NC(=O)c3cccc(N4C(=O)CSC4c4ccccc4)c3)CCCCC2)cc1` (configuration not stated): the half-maximal activity concentration (AC50) was 1.41 µM (active).
As for `Cc1cccc(NC(=O)C2(c3ccc([N+](=O)[O-])cc3)CCCC2)c1`, the concentration at half-maximal activity (AC50) was 20 µM (active).
Consider `Cc1cc(Nc2ccc(Cl)cc2)nc(N)n1`, for which the “activity, negative = inhibition” value was 1.54%.
For `Cc1ccc(C(=O)C(OC(=O)COc2ccccc2C)c2ccccc2)cc1` (configuration not stated), the AC50 is 15.8 µM (active).
As for `CN(CCCNC(=O)c1cccn2c(=O)c3ccccc3nc12)Cc1ccccc1`, the AC50 was 17.8 µM (active).
On to `O=C1N(c2ccccc2)c2ccccc2C1(Cc1ccncc1)Cc1ccncc1`, for which the AC50 was 7.94 µM (active).
With `CN1CCN(c2ncc3nc(-c4cc(F)cc(F)c4)c(=O)n(Cc4cccs4)c3n2)CC1`, the “activity, negative = inhibition” value is -23.5%.
Regarding `CC(C)N1CCN(c2ccncc2S(=O)(=O)N2CCCCC2)CC1`, the activity, negative = inhibition is -8.32% [at 11.4 µM].
Regarding `CO[C@H]1COC(=O)C/C=C\[C@H](C)[C@H](OC)COC(=O)[C@@H](C)COC(=O)C/C=C\[C@@H]1C`, the activity, negative = inhibition was -5.38% [at 11.4 µM] and 5.78% [at 11.4 µM].
For `Cn1c(=O)c2[nH]c(CSCc3ccccc3)nc2n(C)c1=O`, the activity, negative = inhibition was -13.3% [at 11.4 µM].
Turning to `Cc1oc(-c2ccccc2F)nc1CSCC(=O)NCc1ccc2c(c1)OCO2`, the concentration at half-maximal activity (AC50) was 4.47 µM (active).
As to `COc1ccccc1-c1nc(N(C)Cc2ccco2)c2ccccc2n1`, the activity, negative = inhibition is -7.62% [at 2.29 µM].
In the case of `COC(=O)[C@@]1(Cc2ccc(OC)cc2)[C@H]2c3cc(C(=O)N(C)C)[nH]c3C[C@H]2CN1C(=O)c1ccccc1`, the AC50 was 3.98 µM (active).
As for `C/C(=N\O)c1cccc[n+]1Cc1ccccc1`, the activity, negative = inhibition was -0.751% [at 11.4 µM].
As to `COC(=O)c1cc(=O)[nH]c(=O)[nH]1`, the activity, negative = inhibition is 3.6% [at 11.4 µM].
Still for that read-out and setting: for `Cc1ccnc2nc(C(=O)OCC(=O)Nc3ccc4c(c3)OC(F)(F)O4)nn12` the value was -25.1%.
With `Cc1cc(=Nc2ccc3c(c2)c(N)cc(C)[n+]3C)nc(N)n1C`, the activity, negative = inhibition was 13% [at 11.4 µM].
Same read-out and setting: for `COC(=O)N1CCC2(CC1)CN(C(=O)Nc1ccccc1)C2` the value was 18.3%.
For `CCOC(=O)C(C)Sc1ncc(OC)c(Sc2ccc(Cl)cc2)n1` (configuration not stated), the AC50 was 2.51 µM (active).
As for `COC(=O)N1CCC2(CC1)CCN(c1ccncc1)CC2`, the “activity, negative = inhibition” value was 14.6%.
Turning to `COc1cccc(-c2ccc3ncnc(NCCNC(C)=O)c3c2)c1`, the “activity, negative = inhibition” value was -1.53% [at 2.29 µM].
Regarding `O=C(O)c1ccccc1-c1ccccc1C(=O)Nc1ccc2c(c1)Cc1cc(F)ccc1-2`, the AC50 is 2.51 µM (active).
`Fc1ccc2c(c1)C(c1ccncc1)=NNC(c1ccc(Cl)cc1)=N2`: the half-maximal activity concentration (AC50) was 0.282 µM (active).
As for `COc1cccc(-c2nc(NCc3cccnc3)c3ccccc3n2)c1`, the activity, negative = inhibition is -29.9% [at 2.29 µM].
On the same count and under the same terms, for `FC(F)(F)c1ccccc1-c1nc(NCc2cccnc2)c2ccccc2n1` the value was -20.3% [at 2.29 µM]; for `CN(C)c1ccc(-c2cc(NCc3cccnc3)ncn2)cc1`, -1.19% [at 2.29 µM].
On to `O=c1sc2ccccc2n1CCCOc1ccccc1`, for which the concentration at half-maximal activity (AC50) was 12.6 µM (active).
As for `Cc1ccc(C(C(=O)NCc2ccco2)N(C(=O)CNC(=O)c2cccs2)c2ccc(C)cc2)cc1` (configuration not stated), the “activity, negative = inhibition” value was -21.2%.
In the case of `CCOC(=O)CC(=O)CSc1nnc2c(n1)[nH]c1ccccc12`, the AC50 was 8.91 µM (active).
Regarding `COc1cc(OC)c(OC)cc1C=NCC1(c2ccccc2)CCCC1`, the “activity, negative = inhibition” value is 32.7%.
As for `Cc1onc(-c2c(Cl)cccc2Cl)c1C(=O)N1CCc2ccccc2C1`, the AC50 is 3.16 µM (active).
As to `O=C(c1ccc2c(c1)OCCO2)C1CCN(S(=O)(=O)c2ccccc2F)CC1`, the “activity, negative = inhibition” value is -25.3%.
As for `O=C(CC1CCCC1)Nc1ccc2c(c1)CCC2`, the “activity, negative = inhibition” value is -31%.
Take `CCCc1nnc(SCC(=O)N2CCCCC2)n1CC1CCCO1` (configuration not stated): the “activity, negative = inhibition” value is 16.6%.
On the same count and under the same terms, in the case of `CCNC(=S)NNC(=O)c1cccc(Br)c1` it was -10.1%; in that of `Cc1cc(C)c(-c2cc([C@H](C)O/N=C\[C@@H](C)[C@H](OCc3ccccc3)C(C)C)on2)c(C)c1`, -7.67% [at 11.4 µM].
For `COc1cccc(CNCc2ccc(SC)cc2)c1OC`, the “activity, negative = inhibition” value is -20%.
For `CSc1c(-c2ccccc2)nc2ccc(Cl)cc2c1C(=O)O`, the AC50 was 0.794 µM (active).
On to `Cc1cccc(C)c1NC(=O)COc1cccc(/C=N/NC(=O)C(=O)NCc2ccccc2)c1`, for which the “activity, negative = inhibition” value is -7.69%.
For `O=C(NCc1cc(F)cc2c1OCCO2)[C@H]1C[C@@H]1[C@H](NP(=O)(c1ccccc1)c1ccccc1)c1ccccc1`, the AC50 was 12.6 µM (active).
For `C=CCSc1nc(Oc2ccccc2)c2sccc2n1`, the AC50 is 8.91 µM (active).
Turning to `OC[C@@H]1O[C@@H](n2cnc3c(SCc4ccccc4)ncnc32)[C@@H](O)[C@H]1O`, the activity, negative = inhibition was 5.12% [at 11.4 µM].
In the case of `O=C(O)[C@@H](O)Cc1ccccn1`, the activity, negative = inhibition is -2.15% [at 11.4 µM].
Turning to `CCN(CC)CCCCCCCCOC(=O)c1cc(OC)c(OC)c(OC)c1`, the “activity, negative = inhibition” value is -12.6%.
The same measure, in the same setting: for `O=C1C2[C@@H](c3ccccc3)N[C@@H](c3ccccc3)C1[C@H](c1ccccc1)N[C@H]2c1ccccc1` the value was -3.9% [at 11.4 µM]; for `Cc1cnc(CNc2ncnc3ccc(-c4ccccc4C)cc23)cn1`, 0.0371% [at 2.29 µM].
Consider `COc1ccc2nc(NC(C)=O)sc2c1`, for which the “activity, negative = inhibition” value was -21.8%.
With `COc1ccc(-n2c(=O)c(C)nc3cnc(Oc4ccccc4)nc32)cc1`, the “activity, negative = inhibition” value was -4%.
Take `CC(=O)NCCNc1ncnc2ccc(-c3ccccc3C#N)cc12`: the “activity, negative = inhibition” value is -2.36% [at 2.29 µM].

The record behind these values is PubChem BioAssay AID1851 (National Center for Advancing Translational Sciences (NCATS), 2009).
